Source: PubChem (National Center for Advancing Translational Sciences (NCATS))
SW480 rerep: induces DNA re-replication in SW480 colon adenocarcinoma cells. SW480 DNA re-replication, Hoechst DNA content imaging, 48 h. 340,000 compounds, 1.8% hits. Potency, µM (top dose mostly 46.1 µM), most hits filed as activators; note: nearly all actives have a fitted effect of over 55% in size
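SW480 cells exposed to compounds for 48 hr at 37 C, 5% CO2, then Hoechst-stained 40 min. Nuclear DNA content imaged by fluorescence scanning (405 nm excitation, 500-530 nm emission); re-replication scored as increased high-intensity nuclei.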
IL-1B inflam inh: inflammasome signaling inhibition, IL-1 beta readout | activity change, % at 57.5 µM | 360,000 compounds, 4.7% hits | AID 743279 | THP-1 LPS/ATP IL-1B secretion, AlphaLISA, 16 h; hits give low values; in the data active = activity change below about -50%; inconclusive = mostly about -30% to -49%
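Secreted IL-1B measured by AlphaLISA bead assay after 16 h compound exposure of THP-1 cells; compounds (final up to 57.5 uM) added 1 h before LPS (250 ng/mL) and ATP (1.25 mM) stimulation; lower signal means less secretion.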
MCF10A rerep: DNA re-replication induction in MCF 10a cells | MCF 10A DNA re-replication, Hoechst nuclear intensity, 48 h | Potency, µM (highest dose often 46.1 µM), most hits filed as activators | 350,000 compounds, 2.9% hits; note: nearly all actives have a fitted effect of over 50% in size
RORgamma inh: blocks mouse ROR gamma transcriptional activity; Drosophila S2 Gal4-RORgamma UAS-luciferase reporter, 20 h; Potency, µM (titrated, usually from 53.6 µM), usual class: inhibitors; 310,000 compounds, 5.4% hits; AID 2551; note: nearly all actives have a fitted effect of over 60% in size
Target sequence (P51450 whole entry, looked up, the tested form may be a part): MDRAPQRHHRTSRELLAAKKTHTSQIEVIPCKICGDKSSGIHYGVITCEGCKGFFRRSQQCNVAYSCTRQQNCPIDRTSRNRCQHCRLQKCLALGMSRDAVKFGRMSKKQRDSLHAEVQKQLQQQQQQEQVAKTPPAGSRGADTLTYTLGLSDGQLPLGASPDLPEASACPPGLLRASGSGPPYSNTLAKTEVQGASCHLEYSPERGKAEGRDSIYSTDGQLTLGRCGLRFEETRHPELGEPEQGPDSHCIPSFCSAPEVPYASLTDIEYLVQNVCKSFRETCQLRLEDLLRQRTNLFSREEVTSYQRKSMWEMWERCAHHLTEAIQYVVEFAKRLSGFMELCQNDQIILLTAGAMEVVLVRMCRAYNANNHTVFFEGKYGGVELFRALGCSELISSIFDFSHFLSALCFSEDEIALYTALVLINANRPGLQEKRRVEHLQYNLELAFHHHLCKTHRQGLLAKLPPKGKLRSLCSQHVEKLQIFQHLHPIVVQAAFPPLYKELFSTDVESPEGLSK
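Schneider cells (Drosophila), stable Gal4 DBD–ROR gamma + UAS-luc; 1 hr cmpd preincubation; Cu2+ induction 700 uM final; 20 hr ambient; luminescence.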
Gal4-VP16 FLuc: counter-screen for ROR gamma inhibitors: Gal4-VP16 reporter | Drosophila S2 Gal4-VP16 UAS-luciferase, luminescence, 20 h | Potency, µM (doses to about 53.6 µM), usual class: inhibitors | 310,000 compounds, 3.5% hits | AID 2546;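 note: Gal4-VP16 expression switched on by copper sulfate through the metallothionein promoter; nearly all actives have a fitted effect of over 50% in size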
Each line names hits and unclear results; the compound was inactive in the other large screens. Compounds with a hit are over-represented: about 11% of the library has one in this group of screens. Unless noted, calls come from the whole dose curve; as a rule, active = well fitted curve in the direction sought with a large enough effect; inconclusive = small, poorly fitted or top-dose-only effect, or another doubt; inactive = no such curve, though single readings can be large; an effect the other way counts as inactive or inconclusive.

CC1=Nn2c(nnc2-c2cc(-c3ccccc3)n[nH]2)SC1	none
Cc1ccn(CCC(=O)N2CCCC(N3CCN(c4ccccc4C)CC3)C2)n1 (configuration not stated)	none (no result: SW480 rerep, MCF10A rerep, RORgamma inh, Gal4-VP16 FLuc)
C=CCc1cccc(/C=N/NC(=O)c2ccccc2Br)c1O	SW480 rerep inconclusive, MCF10A rerep inconclusive, RORgamma inh 1.4µM, Gal4-VP16 FLuc 4µM
S=C1NCN(CCc2ccccc2)CN1	none
CCc1ccc(CN2CCC(Oc3cc(C(=O)NC4CC4)ccc3OC)CC2)cc1	none (no result: SW480 rerep, MCF10A rerep, RORgamma inh, Gal4-VP16 FLuc)
Cn1cccc1-c1cc(C(=O)N/N=C/c2cccc(O)c2)[nH]n1	IL-1B inflam inh -70
CCCCC[C@@H]1CCCCC[C@@H](O)C[C@@H](O)[C@H](O)/C=C/C(=O)O1	IL-1B inflam inh -66 (no result: SW480 rerep, MCF10A rerep, RORgamma inh, Gal4-VP16 FLuc)
COc1ccc(CNc2ncnc3ccc(-c4cccc(NS(C)(=O)=O)c4)cc23)c(OC)c1	RORgamma inh inconclusive (no result: SW480 rerep, IL-1B inflam inh, MCF10A rerep)
CCc1c(-c2cccc(Br)c2)ncn1Cc1cccc(-c2ccccc2)c1	IL-1B inflam inh -95 (no result: SW480 rerep, MCF10A rerep, RORgamma inh, Gal4-VP16 FLuc)
CN(CCc1cn[nH]c1)Cc1nc(Cc2ccccc2)no1	IL-1B inflam inh -54, RORgamma inh inconclusive, Gal4-VP16 FLuc inconclusive
O=C(NCC1COc2ccccc2O1)c1cccs1 (configuration not stated)	none
COc1cc(O)c(C(CCN2CCCC(C)C2)c2ccc(N(C)C)cc2)c(OC)c1 (configuration not stated)	IL-1B inflam inh -55, MCF10A rerep inconclusive
CCCn1nnnc1NCc1ccc(F)cc1	none
Cc1ccc(C)c(CSCc2nc3ccccc3[nH]2)c1	MCF10A rerep 18µM
COc1ccc(NC(=O)c2c([N+](=O)[O-])c(C(C)(C)C)nn2C)cc1	IL-1B inflam inh -54
O=[N+]([O-])c1cc(Cl)ccc1Sc1cccc2cccnc12	none
CC(C)(O)C#Cc1ccc(C(=O)N2CCN(c3ccccc3)CC2)cc1	SW480 rerep 3.26µM, MCF10A rerep inconclusive
Cc1nc(C)c(-c2csc(Nc3cccc(O)c3)n2)s1	IL-1B inflam inh inconclusive
Cc1ccccc1/C=N/Nc1ccnc2cc(Cl)ccc12	SW480 rerep inconclusive, IL-1B inflam inh -103, MCF10A rerep 18µM, RORgamma inh inconclusive, Gal4-VP16 FLuc inconclusive
S=c1[nH]nc(-c2ccc(Cl)cc2Cl)n1-c1ccc2c(c1)OCCO2	RORgamma inh 3.5µM
O=C(N/N=C/c1cn(-c2cccs2)nc1-c1ccccc1)c1ccccc1O	SW480 rerep inconclusive, MCF10A rerep 15µM, RORgamma inh 0.028µM, Gal4-VP16 FLuc inconclusive
COC(=O)N/N=C/c1cn(Cc2ccccc2F)c2ccccc12	IL-1B inflam inh -75, MCF10A rerep inconclusive
O=C(O)c1ccccc1NS(=O)(=O)c1cccc(C(F)(F)F)c1	none
COc1ccc(-c2cc(C(F)(F)F)nc(SCCC(=O)N3CCCC3)n2)cc1	IL-1B inflam inh -52
CCOC(=O)CSC1=NC(=O)/C(=C\c2ccc(Cl)cc2)S1	SW480 rerep inconclusive, IL-1B inflam inh inconclusive, MCF10A rerep inconclusive, Gal4-VP16 FLuc 13µM
CCOc1ccccc1/C=N/n1c(C2CCCCC2)n[nH]c1=S	MCF10A rerep 25.9µM, RORgamma inh 4.47µM, Gal4-VP16 FLuc inconclusive
CC1(C(=O)Nc2ccc3c(c2)OCCO3)CSCC(=O)N1CCc1ccccc1F (configuration not stated)	none (no result: SW480 rerep, MCF10A rerep, RORgamma inh, Gal4-VP16 FLuc)
Cc1cnn(CCC(=O)NNC(=S)Nc2ccccc2)c1	SW480 rerep inconclusive, RORgamma inh 0.1µM, Gal4-VP16 FLuc 1.12µM
CC1(C)C[C@@H]2C[C@@](C)(CN2C(=O)c2cc(COc3cccc(C(F)(F)F)c3)on2)C1	IL-1B inflam inh -61, MCF10A rerep inconclusive, Gal4-VP16 FLuc inconclusive
COc1cc(O)c(C(=O)/C=C/c2ccccc2)c(OC)c1	SW480 rerep inconclusive, IL-1B inflam inh -106, MCF10A rerep inconclusive, RORgamma inh inconclusive, Gal4-VP16 FLuc inconclusive
CC1CCN(CCCNc2cc(NCCO)c([N+](=O)[O-])c3nonc23)CC1	none
N#CC1C(=O)c2ccccc2C1c1ccccc1 (configuration not stated)	SW480 rerep 18µM, IL-1B inflam inh -104, MCF10A rerep 15µM (no result: RORgamma inh, Gal4-VP16 FLuc)
N=c1c2c(n(Cc3ccc(Cl)cc3)c3c1CCC3)CCC2	IL-1B inflam inh -67, Gal4-VP16 FLuc inconclusive
COc1ccc(NC(=O)N(CCC(C)C)C(C)c2ccccn2)c(OC)c1 (configuration not stated)	none
CCc1nc(N2CCN(C(=O)c3ccccc3)CC2)c(C#N)c2c1COC(C)(C)C2	none
O=[N+]([O-])c1ccc(N2CCN(c3ccc([N+](=O)[O-])cc3CO)CC2)c(CO)c1	RORgamma inh inconclusive, Gal4-VP16 FLuc 6.3µM
CC(C)NCC(O)Cn1c2c(c3ccccc31)CCc1c-2cnn1-c1ccccc1 (configuration not stated)	MCF10A rerep 18µM, RORgamma inh inconclusive, Gal4-VP16 FLuc inconclusive
COc1ccc(N(CC(=O)Nc2ccc(C)cc2)S(=O)(=O)c2c(C)noc2C)cc1	none
Cc1noc(C)c1COc1ccccc1C(=O)NC(C)c1ccc(Cl)cc1 (configuration not stated)	none (no result: RORgamma inh, Gal4-VP16 FLuc)
Fc1cccc(Cc2c(-c3ccc(Cl)cc3)nc3c(Cl)cc(C(F)(F)F)cn23)c1	none (no result: SW480 rerep, MCF10A rerep, RORgamma inh, Gal4-VP16 FLuc)
CCN(C[C@H]1N[C@@](Cc2ccccc2)(C(=O)OC)[C@H]2C(=O)N(Cc3ccccc3)C(=O)[C@@H]12)C(=O)Nc1ccc(Cl)cc1	SW480 rerep 18µM, MCF10A rerep inconclusive (no result: RORgamma inh, Gal4-VP16 FLuc)
CN1CCN(C(=O)C2Cc3c(-c4ccc5c(c4)OCO5)ccnc3O2)CC1 (configuration not stated)	none (no result: SW480 rerep, MCF10A rerep, RORgamma inh, Gal4-VP16 FLuc)
O=C(N/N=C/c1cccs1)/C(=C/c1ccccc1)NC(=O)c1ccccc1	RORgamma inh 11µM, Gal4-VP16 FLuc inconclusive
COc1cc(/C=C(\C#N)c2nc3ccc(C)cc3[nH]2)c([N+](=O)[O-])cc1OC	IL-1B inflam inh -89.1
Cc1ccc(S(=O)(=O)/N=C2/NC(=O)/C(=C\c3cc(Br)cc(Br)c3O)S2)cc1	SW480 rerep inconclusive, MCF10A rerep inconclusive, RORgamma inh 11.2µM
COc1ccccc1NC(=O)COC(=O)c1cnccn1	none
COC(=O)C/C=C\[C@@H](C)[C@@H](/C=N\OC[C@@H](O)COCc1ccco1)OC	none (no result: SW480 rerep, IL-1B inflam inh, MCF10A rerep)
COc1ccc(-n2c(COc3cccc4ccccc34)nnc2SCC#N)cc1	MCF10A rerep inconclusive
CCCNC(=O)c1c(N)n(-c2cccc(OC)c2)c2nc3ccccc3nc12	SW480 rerep inconclusive, IL-1B inflam inh -71, MCF10A rerep 7.3µM
Cc1ccc(-c2nc3cc(NC(=O)C(C)C)ccc3o2)cc1	none
